# Assay outcomes: PubChem, National Center for Advancing Translational Sciences (NCATS)
# This is a sample that favours compounds with a hit; in the whole collection about 2.3% have one here.
# IL2 activator: activators of IL-2 | IL-2 activation reporter assay, cell-based qHTS; stimulated with anti-CD3/CD4/CD28 beads; in transgenic mouse T cells | activation, % (series mostly up to about 46 µM) | actives 0.065% (n = 360,000); in the data active = activation above about 50%; inconclusive = mostly about 30% to 49%; also: 0% is about no effect
#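 Readout: EGFP and DsRed signals by fluorescent plate cytometry. Unstimulated transgenic mouse T cells received compound 60 min before antibody-bead stimulation, then incubated 18 h at 37 degrees C.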
# Nrf2 inh: blocks Nrf2 signaling | actives 2.1% (n = 360,000) | Potency, µM (highest dose often 46 µM), for the others: at the highest dose activity change, negative = inhibition, usual class: inhibitors | A549 ARE-Fluc reporter, luciferase luminescence, 18-24 h; also: potency is read from the fitted curve at half-maximal effect; % is scaled to controls: 0 for no effect and ±100 for the full control effect; nearly all actives have a fitted effect of over 60% in size
#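 A549 ARE_Fluc cells, 5000/well, 5% FBS OPTI-MEM; compounds in dose-response, 18-24 h at 37 °C/5% CO2; CellTiter-Fluor viability read (Ex 405/Em 525), then BugLite luciferase luminescence = Nrf2 activity.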
# Nrf2 ARE act: Nrf2 pathway activation; AREc32 ARE-luciferase reporter (MCF7-derived line), luminescence, 24 h; Potency, µM (highest dose often 46.1 µM), for inactives: at the top dose activation, usual class: activators; actives 0.31% (n = 410,000); AID 624171; also: potency is read from the fitted curve at half-maximal effect; % of control where 0% means no effect; nearly all actives have a fitted effect of over 65% in size
#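 Cells of the AREc32 ARE-luciferase line are plated in OPTI-MEM containing 5% FBS and left overnight at 37 deg C. Compounds are pinned in, incubation continues 24 hr, and firefly luciferase signal is then measured.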
# A549 viability: counter-screen for Nrf2 inhibitors: cytotoxicity in A549 cells; A549 ARE-Fluc cells, CellTiter-Fluor viability, 18-24 h; actives 0.16% (n = 390,000); AID 504648; Potency, µM (series often up to 46 µM), without a hit: top-dose activity change, negative = cytotoxicity, usual class: inhibitors; also: potency is read from the fitted curve at half-maximal effect; % is scaled to controls: 0 for no effect and ±100 for the full control effect
#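 Cytotoxicity counterscreen: CellTiter-Fluor fluorescence was measured in A549 ARE_Fluc cells after 18-24 h of compound exposure in a concentration series. The subsequent BugLite luminescent read reports ARE-luciferase activity.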
# * hit, by the source's call; ? = inconclusive; · = no result shown. Unless noted, calls follow the shape of the dose curve; as a rule, active = well fitted curve in the direction sought with a large enough effect; inconclusive = small, poorly fitted or top-dose-only effect, or another doubt; inactive = no such curve, though single readings can be large; an effect the other way counts as inactive or inconclusive.
SMILES,IL2 activator,Nrf2 inh,Nrf2 ARE act,A549 viability
CCOc1ccccc1NC(=O)c1ccc(NC(=O)c2ccco2)cc1,1,23µM*,0%,-2%
CC(C)C(=O)NC(=S)/C=C1/N(C)c2ccccc2C1(C)C,-1,-26%,0%,-16%
O=C(c1ccc(Cn2cc(Cl)c([N+](=O)[O-])n2)cc1)N1CCN(Cc2ccccc2)CC1,1,21µM*,5%,-11%
COc1cc(OC)c(NC(=O)Cn2cnc3c(nc4n3CCCCC4)c2=O)cc1Cl,·,25%,0%,5%
CC(=O)Nc1cccc(OC2=NS(=O)(=O)c3ccccc32)c1,·,?,·,13%
O=[N+]([O-])c1ccc(O)c(/C=N/Nc2ccccn2)c1,-2,?,5%,15µM*
CNC(=S)N(CCc1c(C)[nH]c2ccc(C)cc12)Cc1ccco1,-1,-12%,8%,-3%
Cc1cc(SCC(=O)NCc2ccccc2Cl)nc(=O)[nH]1,·,·,0%,1%
C=C(C)CN=c1scc(C)n1/N=C/c1ccco1,-2,2%,13µM*,-8%
Cc1ccc(NC(=O)CN2C(=O)CC(c3ccc(C)c(C)c3)=Nc3ccccc32)cc1,·,-5%,0%,-2%
COc1ccc(NC(=O)CSc2nc(-c3cccc(C)c3)[nH]c2-c2ccccc2)cc1OC,·,23µM*,-1%,?
Cc1ccccc1NC(=O)N1CCCC(c2nc(-c3ccc(C(C)C)cc3)no2)C1 (configuration not stated),1,5.8µM*,-1%,?
COc1cccc(-c2nnc3n2N=C(c2ccccc2OC)CS3)c1,·,?,·,-1%
COc1ccccc1N1CCN(Cc2cc(Br)c(O)c3ncccc23)CC1,-5,18µM*,1%,-8%
CCC(=O)NC(c1cccc(C)c1)c1cc(Cl)c2cccnc2c1O (configuration not stated),·,6%,·,-10%
Cc1nn(-c2ccc(Cl)cn2)c2c1C(=O)CC(C)(C)C2Br (configuration not stated),2,-26%,8%,4%
Cc1ccc(C(=O)NCCn2c(N)c(C#N)c3nc4ccccc4nc32)cc1,54*,-25%,0%,16%
O=c1oc2c(F)cc(F)cc2cc1S(=O)(=O)c1ccc(F)cc1,·,-10%,10µM*,?
CN(c1ccc(OCC(=O)NCCc2ccccc2)cc1)S(=O)(=O)c1ccc(Cl)cc1,0,19%,3%,9%
Cc1ccc(Oc2nc3c(c(=O)n(Cc4ccccc4Cl)c(=O)n3C)n2C)cc1C,·,-2%,0%,-3%
CCOC(=O)c1c(C)oc2nc(C)nc(N3CCN(c4ccccc4)CC3)c12,·,23µM*,-1%,-5%
O=C(Oc1c(Cl)cc(Cl)c2cccnc12)c1ccco1,0,23µM*,11%,?
CC(CNC(=O)c1cc(COc2ccc3ncccc3c2)on1)c1ccccc1 (configuration not stated),-2,15µM*,2%,-16%
Cc1ccc(COC(=O)c2nn(C)c(=O)c3ccccc23)cc1,-9,23µM*,6%,-15%
COc1cc(NC(=O)c2ncn(-c3ccccc3)n2)cc(OC)c1,·,?,9%,0%
SMILES,IL2 activator,Nrf2 inh,Nrf2 ARE act,A549 viability
CCC(=O)N1c2ccccc2CC1C(=O)NCCc1ccc(OC)cc1OC (configuration not stated),·,·,0%,3%
c1nc(N2CCC(N3CCCC3)CC2)c2cc(-c3ccc4c(c3)OCO4)ccc2n1,·,-2%,·,2%
CCOC(=O)C1=C(C)NC(SCC(N)=O)=C(C#N)C1c1cccs1 (configuration not stated),1,-6%,-1%,1%
COc1ccc(CCN(Cc2cc3cc(C)cc(C)c3nc2Cl)C(=O)C2CC2)cc1,-2,16µM*,-1%,-21%
O=S1(=O)C=C(N2CCOCC2)c2ccccc21,-3,5%,13µM*,-5%
CCOCCCN1C(=O)CN(C2CCCCCC2)C(=O)C1c1ccc(OCC)c(OC)c1 (configuration not stated),·,·,6%,1%
